The results in this text go back to article PMC5540273 (PLoS ONE, 2017).
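Note: KINOMEscan kinase panel screen.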

The test system of the assay is FRK. To be noted: concentration: 1 μM,replicates: in singlicate; n = 1.
As to `Cc1ccc(-n2nc(C(C)(C)C)cc2NC(=O)Nc2ccc(OCCN3CCOCC3)c3ccccc23)cc1` [GW839464], the “%Inh” value was 48%.

Regarding `CC(C)Nc1cc(-c2ccc3c(N)n[nH]c3c2)nc(N)n1` [GSK2221681], the “%Inh” value worked out at 3%.

As for `CCN(CC)CCCCNc1ncc2cc(-c3c(Cl)cccc3Cl)c(NC(=O)NC(C)(C)C)nc2n1`, the “%Inh” value is recorded as 96.2%.

As to `Cc1ccc2c(-c3ccncc3)c(-c3ccc(F)cc3)nn2c1.Cl` [GW461484], the “%Inh” value is reported as 20%.

Regarding `COc1ccc(C[C@@H](CN)NC(=O)c2cc(Br)c(-c3ccnc4[nH]ccc34)s2)cc1.Cl.Cl` [GSK1389063], the “%Inh” value was 29%.

With `C[C@H]1Oc2cc(cnc2N)-c2c(nn(C)c2C#N)CN(C)C(=O)c2ccc(F)cc21`, the “%Inh” value was determined as 92%.

In the case of `CCN(CC)CCOc1ccc(Nc2ncc3cc(-c4c(Cl)cccc4Cl)c(=O)n(C)c3n2)cc1` [SB-601273], the “%Inh” value was found to be 100%.

For `NC(=O)c1cc(-c2ccccc2)cc2c(C3CCNCC3)c[nH]c12` [GSK301362], the “%Inh” value was found to be 2%.
